Reference: the supplement of paper PMC8728848
Only a selection was taken, and the strongest signals are over-represented in it overall.

Key:
Assay in all cases: glycan array binding signal (z-score within array); higher = stronger binding
Settings in all cases: glycan notation: IUPAC condensed, linker removed
[1] = molecular target: Fuc(a1-2)Gal(b1-3)GalNAc(b1-4)[Neu5Ac(a2-3)]Gal(b1-4)Glc
Outline: (§1)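 The binding signal is a Z-score computed within each array. Data were drawn from 3228 arrays in the Consortium for Functional Glycomics database, restricted to those with a known protein sequence. Scores were averaged over arrays of the same protein sequence at different concentrations or buffers, and over linkers, and negative values can be taken as non-binding.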

[2] = molecular target: Fuc(a1-2)Gal(b1-4)[Fuc(a1-3)]GlcNAc(b1-3)GalNAc
Outline: as §1

[3] = molecular target: Fuc(a1-2)[GalNAc(a1-3)]Gal(b1-4)[Fuc(a1-3)]GlcNAc(b1-3)GalNAc
Outline: as §1

[4] = molecular target: Fuc(a1-3)[Gal(b1-4)]GlcNAc(b1-2)Man(a1-3)[Fuc(a1-3)[Gal(b1-4)]GlcNAc(b1-2)Man(a1-6)]Man(b1-4)GlcNAc(b1-4)GlcNAc
Outline: as §1

[5] = molecular target: Fuc(a1-3)[Gal(b1-4)]GlcNAc(b1-2)Man(a1-3)[Fuc(a1-3)[Gal(b1-4)]GlcNAc(b1-2)Man(a1-6)]Man(b1-4)GlcNAc(b1-4)[Fuc(a1-6)]GlcNAc
Outline: as §1

Gal(a1-3)Gal(b1-3)GlcNAc = molecular target: Gal(a1-3)Gal(b1-3)GlcNAc
Outline: as §1

[6] = molecular target: Gal(a1-4)Gal(b1-4)GlcNAc(b1-3)Gal(b1-4)Glc
Outline: as §1

[7] = molecular target: Gal(b1-3)GlcNAc(b1-3)Gal(b1-4)GlcNAc(b1-6)[Gal(b1-3)GlcNAc(b1-3)]Gal(b1-4)Glc
Outline: as §1

[8] = molecular target: Gal(b1-3)[Fuc(a1-4)]GlcNAc(b1-2)Man(a1-3)[Gal(b1-3)[Fuc(a1-4)]GlcNAc(b1-2)Man(a1-6)]Man(b1-4)GlcNAc(b1-4)[Fuc(a1-6)]GlcNAc
Outline: as §1

[9] = molecular target: Gal(b1-4)GlcNAc(b1-2)Man(a1-3)Man(b1-4)GlcNAc(b1-4)GlcNAc
Outline: as §1

[10] = molecular target: Gal(b1-4)GlcNAc(b1-2)Man(a1-3)[Gal(b1-4)GlcNAc(b1-2)Man(a1-6)]Man(b1-4)GlcNAc(b1-4)GlcNAc
Outline: as §1

[11] = molecular target: Gal(b1-4)GlcNAc(b1-2)Man(a1-6)Man(b1-4)GlcNAc(b1-4)GlcNAc
Outline: as §1

[12] = molecular target: Gal(b1-4)GlcNAc(b1-2)[Gal(b1-4)GlcNAc(b1-6)]Man(a1-6)[GlcNAc(b1-4)][Gal(b1-4)GlcNAc(b1-2)Man(a1-3)]Man(b1-4)GlcNAc(b1-4)GlcNAc
Outline: as §1

Gal3S(b1-4)GlcNAc6S = molecular target: Gal3S(b1-4)GlcNAc6S
Outline: as §1

Gal3S6S(b1-4)GlcNAc = molecular target: Gal3S6S(b1-4)GlcNAc
Outline: as §1

Gal6S(b1-3)GlcNAc = molecular target: Gal6S(b1-3)GlcNAc
Outline: as §1

GalNAc(b1-3)GalNAc = molecular target: GalNAc(b1-3)GalNAc
Outline: as §1

[13] = molecular target: Glc(a1-4)Glc(a1-4)Glc(a1-4)Glc
Outline: as §1

[14] = molecular target: GlcNAc(a1-4)Gal(b1-4)GalNAc
Outline: as §1

[15] = molecular target: GlcNAc(a1-4)Gal(b1-4)GlcNAc(b1-3)Gal(b1-4)GlcNAc
Outline: as §1

[16] = molecular target: GlcNAc(b1-3)Gal(b1-3)GalNAc
Outline: as §1

[17] = molecular target: GlcNAc(b1-3)Gal(b1-4)GlcNAc(b1-3)Gal(b1-4)GlcNAc
Outline: as §1

GlcNAc(b1-3)Man = molecular target: GlcNAc(b1-3)Man
Outline: as §1

Kdn(a2-3)Gal(b1-3)GlcNAc = molecular target: Kdn(a2-3)Gal(b1-3)GlcNAc
Outline: as §1

[18] = molecular target: Man(a1-2)Man(a1-3)[Man(a1-2)Man(a1-6)]Man(a1-6)[Man(a1-2)Man(a1-2)Man(a1-3)]Man(b1-4)GlcNAc(b1-4)GlcNAc
Outline: as §1

[19] = molecular target: Neu5Ac(a2-3)Gal(b1-4)GlcNAc(b1-3)Gal
Outline: as §1

[20] = molecular target: Neu5Ac(a2-3)Gal(b1-4)GlcNAc(b1-3)Gal(b1-4)[Fuc(a1-3)]GlcNAc
Outline: as §1

[21] = molecular target: Neu5Ac(a2-3)Gal(b1-4)[Fuc(a1-3)]GlcNAc(b1-3)Gal(b1-4)GlcNAc
Outline: as §1

[22] = molecular target: Neu5Ac(a2-3)Gal(b1-4)[Fuc(a1-3)]GlcNAc(b1-3)Gal(b1-4)[Fuc(a1-3)]GlcNAc(b1-3)Gal(b1-4)[Fuc(a1-3)]GlcNAc
Outline: as §1

[23] = molecular target: Neu5Ac(a2-3)Gal(b1-4)[Fuc(a1-3)]GlcNAc(b1-3)GalNAc
Outline: as §1

[24] = molecular target: Neu5Ac(a2-3)Gal(b1-4)[Fuc(a1-3)]GlcNAc(b1-6)[Gal(b1-3)]GalNAc
Outline: as §1

[25] = molecular target: Neu5Ac(a2-3)Gal6S(b1-4)[Fuc(a1-3)]GlcNAc
Outline: as §1

[26] = molecular target: Neu5Ac(a2-3)[GalNAc(b1-4)]Gal(b1-4)GlcNAc(b1-3)GalNAc
Outline: as §1

Neu5Ac(a2-6)Gal(b1-4)Glc = molecular target: Neu5Ac(a2-6)Gal(b1-4)Glc
Outline: as §1

[27] = molecular target: Neu5Ac(a2-6)Gal(b1-4)GlcNAc(b1-2)Man(a1-3)[GlcNAc(b1-2)Man(b1-4)GlcNAc(b1-2)Man(a1-6)]Man(b1-4)GlcNAc(b1-4)GlcNAc
Outline: as §1

[28] = molecular target: Neu5Ac(a2-6)Gal(b1-4)GlcNAc(b1-2)Man(a1-6)Man(b1-4)GlcNAc(b1-4)GlcNAc
Outline: as §1

Neu5Ac(a2-6)GalNAc = molecular target: Neu5Ac(a2-6)GalNAc
Outline: as §1

[29] = molecular target: Neu5Ac(a2-6)GlcNAc(b1-4)GlcNAc(b1-4)GlcNAc
Outline: as §1

[30] = molecular target: Neu5Gc(a2-3)Gal(b1-3)GlcNAc
Outline: as §1

B1: Layilin (Mus musculus), Q8C351 (protein)
chain: MQPGAALQAMLLAVLLAKPRDSKGRLLSASDLDPRGGQLVCRGGTRRPCYKVIYFHDAFQRLNFEEAKETCMEDGGQLVSIETEDEQRLIEKFIENLLASDGDFWIGLKRLEEKQSNNTACQDLYAWTDGSTSQFRNWYVDEPSCGSEVCVVMYHQPSAPPGIGGSYMFQWNDDRCNMKNNFICKYHDDKPSTTPSIWPGGEATEPATPLLPEETQKEDTKETFKERREAALNLAYILIPSIPLFLLLVVTSAVCWVWICRRKREQTDPSTKEQHTIWPTPRQENSPNLDVYNVIRKQSEADLAEPRPDLKNISFRVCSGEAMPDDMSCDYENIAVNPSESGFVTLASMESGFVTNDIYEFSPDRMGRSKESGWVENEIYY
What does the source list for B1?
glycan array binding signal (z-score) [1]: -0.101; glycan array binding signal (z-score) [2]: 4.74; glycan array binding signal (z-score) [3]: 2.16; glycan array binding signal (z-score) [4]: -0.753; glycan array binding signal (z-score) [5]: 1.43; glycan array binding signal (z-score) (Gal(a1-3)Gal(b1-3)GlcNAc): -0.17; glycan array binding signal (z-score) [6]: 3.88; glycan array binding signal (z-score) [7]: -0.423; glycan array binding signal (z-score) [8]: 7.71; glycan array binding signal (z-score) [9]: -0.41; glycan array binding signal (z-score) [10]: -0.504; glycan array binding signal (z-score) [11]: -0.753; glycan array binding signal (z-score) [12]: -0.619; glycan array binding signal (z-score) (Gal3S(b1-4)GlcNAc6S): -0.103; glycan array binding signal (z-score) (Gal3S6S(b1-4)GlcNAc): -0.561; glycan array binding signal (z-score) (Gal6S(b1-3)GlcNAc): -0.243; glycan array binding signal (z-score) (GalNAc(b1-3)GalNAc): -0.932; glycan array binding signal (z-score) [13]: -0.492; glycan array binding signal (z-score) [14]: -1.4; glycan array binding signal (z-score) [15]: 5.27; glycan array binding signal (z-score) [16]: 3.53; glycan array binding signal (z-score) [17]: 3.11; glycan array binding signal (z-score) (GlcNAc(b1-3)Man): 0.015; glycan array binding signal (z-score) (Kdn(a2-3)Gal(b1-3)GlcNAc): -0.719; glycan array binding signal (z-score) [18]: 0.181; glycan array binding signal (z-score) [19]: 0.955; glycan array binding signal (z-score) [20]: 0.119; glycan array binding signal (z-score) [21]: -0.212; glycan array binding signal (z-score) [22]: 2.92; glycan array binding signal (z-score) [23]: 1.82; glycan array binding signal (z-score) [24]: 4.15; glycan array binding signal (z-score) [25]: -0.666; glycan array binding signal (z-score) [26]: 0.49; glycan array binding signal (z-score) (Neu5Ac(a2-6)Gal(b1-4)Glc): 0.086; glycan array binding signal (z-score) [27]: 1.47; glycan array binding signal (z-score) [28]: -0.392; glycan array binding signal (z-score) (Neu5Ac(a2-6)GalNAc): -0.757; glycan array binding signal (z-score) [29]: 0.077; glycan array binding signal (z-score) [30]: 0.013
